# According to paper PMC5540273 (PLoS ONE, 2017):
# How the values were obtained:
# Details in all cases: concentration: 1 μM, replicates: in singlicate; n = 1
# TAK1 = test system: T1, TAK1
# T1 construct: gene MAP3K7
# TAOK1 = test system: TAOK1
# TAOK2 = test system: TAOK2
# TAOK3 = test system: TAOK3
# TBK1 = test system: TBK1
# TEC = test system: TEC
# TESK1 = test system: TESK1
# TGFBR1 = test system: TGFBR1
# TGFBR2 = test system: TGFBR2
# TIE1 = test system: TIE1
# TIE2 = test system: T2, TIE2
# T2 construct: gene TEK
# TLK1 = test system: TLK1
# TLK2 = test system: TLK2
# TNIK = test system: TNIK
# TNK1 = test system: TNK1
# TNK2 = test system: TNK2
# TNNI3K = test system: TNNI3K
# TRKA = test system: T3, TRKA
# T3 construct: gene NTRK1
# TRKB = test system: TRKB
# TRKC = test system: T4, TRKC
# T4 construct: gene NTRK3
# 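Also: KINOMEscan kinase panel screen.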
Compound,%Inh (TAK1),%Inh (TAOK1),%Inh (TAOK2),%Inh (TAOK3),%Inh (TBK1),%Inh (TEC),%Inh (TESK1),%Inh (TGFBR1),%Inh (TGFBR2),%Inh (TIE1),%Inh (TIE2),%Inh (TLK1),%Inh (TLK2),%Inh (TNIK),%Inh (TNK1),%Inh (TNK2),%Inh (TNNI3K),%Inh (TRKA),%Inh (TRKB),%Inh (TRKC)
Cc1ccc(-c2ccc3c(ccc4sc5c(c43)NC[C@@H](C)N=C5N(C)C)n2)cn1,7%,0%,0%,0%,0%,9%,0%,0%,13%,0%,0%,0%,0%,2%,34%,0%,0%,0%,0%,0%
O=C(Nc1n[nH]c2cc(-c3ccccc3F)ccc12)C1CC1 [SB-733371],0%,52%,19%,24%,0%,0%,1%,0%,0%,0%,26%,2%,0%,76%,0%,0%,0%,53%,0%,19%
O=C(Nc1n[nH]c2nc(-c3ccccc3)c(Br)cc12)C1CC1 [SB-708998],0%,9%,0%,16%,4%,0%,7%,0%,6%,14%,11%,0%,0%,14%,0%,10%,0%,28%,0%,11%
Nc1nc(-c2ccccc2F)c(-c2ccnc3ccccc23)s1 [GW560459],0%,0%,0%,0%,20%,0%,12%,16%,0%,0%,3%,0%,0%,65%,0%,3%,94.1%,0%,26%,31%
CCCC(=O)Nc1n[nH]c2ncc(-c3cccc4ccccc34)cc12 [SB-642057],0%,0%,1%,1%,27%,15%,40%,14%,49%,0%,0%,32%,100%,0%,0%,4%,5%,0%,0%,0%
Cc1ccc(Oc2ccc(Nc3ncnc4cc[nH]c34)cc2C)cn1,30%,0%,0%,0%,30%,6%,13%,2%,0%,0%,13%,6%,12%,0%,0%,12%,3%,42%,14%,17%
CCn1c(-c2ccoc2)nc2cnccc21 [SB-733887],91.4%,0%,0%,0%,12%,16%,29%,0%,0%,0%,7%,0%,0%,0%,0%,3%,11%,0%,41%,13%
Cc1nn2c(=O)cc(N3CCOCC3)nc2n1Cc1cccc(Cl)c1Cl [GSK2342769],0%,0%,0%,0%,11%,0%,10%,0%,44%,12%,0%,0%,0%,0%,0%,16%,5%,0%,0%,4%
COc1cc(Nc2nccc(N3CCC(NC(=O)C(C)c4ccc(Cl)cc4)C3)n2)cc(OC)c1OC (stereo not drawn) [GSK1379757],0%,0%,0%,0%,14%,0%,27%,0%,0%,10%,0%,0%,0%,0%,0%,6%,0%,63%,0%,43%
COc1cc2ncn(-c3cc(OCc4ccncc4)c(C(N)=O)s3)c2cc1OC [GSK336313],0%,0%,0%,0%,19%,6%,0%,5%,0%,100%,7%,0%,0%,13%,0%,5%,0%,0%,0%,0%
CCC(=O)c1c(-c2ccccc2)c2cc(Cl)ccc2c(=O)n1Cc1cc(C(=O)NC2CC2)n(C)n1,3%,0%,0%,0%,0%,2%,23%,8%,0%,6%,0%,8%,0%,0%,0%,0%,0%,0%,0%,7%
COc1ccc(Nc2nccc(N3CCC(NS(=O)(=O)c4ccc(NC(C)=O)cc4)C3)n2)cc1 (stereo not drawn) [GSK1379729],0%,2%,0%,2%,11%,3%,16%,7%,7%,20%,8%,0%,0%,0%,18%,12%,100%,65%,0%,19%
C[C@@H]1CC[C@H](C(=O)NC2CCCCC2)CN1c1cc(-c2ccc3c(N)n[nH]c3c2)nc(N)n1 [GSK2291363],0%,0%,0%,0%,30%,9%,34%,16%,0%,15%,0%,5%,0%,8%,0%,18%,5%,9%,0%,0%
COC(=O)c1c(-c2ccccc2)c2cc(Br)ccc2c(=O)n1Cc1ccc(S(C)(=O)=O)cc1,39%,0%,0%,0%,19%,25%,22%,4%,0%,21%,3%,14%,0%,0%,0%,1%,0%,0%,0%,24%
O=C1NC(=O)C(c2ccccc2)=C1Nc1cccc(O)c1 [SB-390534],0%,30%,22%,18%,14%,0%,13%,6%,0%,22%,13%,26%,98.4%,16%,5%,0%,4%,0%,0%,37%
CCS(=O)(=O)c1ccc(OC)c(Nc2ncc(-c3ccc(F)cc3)o2)c1.Cl [GW591947],0%,0%,0%,0%,3%,0%,1%,0%,0%,0%,0%,0%,0%,0%,0%,12%,8%,15%,0%,0%
COc1cc2ncn(-c3cc(OCc4ccc(S(C)(=O)=O)cc4)c(C(N)=O)s3)c2cc1OC [GW869979],0%,18%,0%,0%,34%,12%,0%,0%,0%,0%,0%,5%,0%,37%,5%,18%,0%,50%,31%,44%
CCCNC(=O)Nc1ccc(Oc2ncnc3ccn(C)c23)cc1,22%,0%,0%,0%,13%,1%,0%,8%,0%,0%,7%,3%,0%,18%,0%,0%,0%,0%,0%,13%
OCCCNc1nccc(-c2c(-c3cccc(C(F)(F)F)c3)nn3cc(C(F)(F)F)ccc23)n1 [GW630813],0%,0%,0%,0%,10%,0%,11%,0%,0%,0%,0%,6%,0%,3%,0%,0%,0%,0%,7%,3%
COc1cc(Nc2nccc(N3CCC(NC(=O)C4COc5ccccc5O4)C3)n2)cc(OC)c1OC (stereo not drawn) [GSK1379761],7%,11%,0%,5%,0%,0%,33%,12%,0%,17%,0%,8%,0%,0%,28%,6%,0%,77%,31%,61%
COc1ccc(CNC(=O)NC2CCN(c3ccnc(Nc4ccc(F)cc4)n3)C2)cc1 (stereo not drawn) [GSK1379706],6%,0%,0%,0%,27%,17%,7%,46%,0%,12%,2%,26%,16%,0%,0%,10%,10%,54%,26%,44%
